PINK1 modulator – changes PINK1 expression. PINK1 immunofluorescence, high-content cytometry, 24 h. 410,000 compounds, 0.2% hits. Potency, µM (titrated, usually from 76.6 µM), hits mostly activators; active = well fitted activation curve with a large enough effect; inconclusive = small, poorly fitted or top-dose-only effect; cell line not stated here; note: nearly all actives have a fitted effect of over 65% in size
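Readout is PINK1 immunofluorescence, quantified alongside mitochondrial, cell and nuclear markers by laser-scanning microplate cytometry. Cells from a stable line were exposed to compound titrations (5 concentrations) for 24 hours, with CCCP controls.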
p53 reactivation – restores transcriptional activity of mutant p53; H1299 p53-A138V BP100-luciferase reporter, luminescence, 24 h; AID 504706; Potency, µM (highest dose often 92.2 µM), hits mostly activators; 320,000 compounds, 0.063% hits; note: nearly all actives have a fitted effect of over 45% in size
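p53-null H1299 cells stably carrying temperature-sensitive p53-A138V and a BP100-luciferase reporter were pinned with compounds (4-point, 1:5 series) and held 24 hrs at 37 deg C. Luminescence was read 10 min after detection reagent.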
ALOX12 inh – ALOX12 (human) lipoxygenase inhibition | P18054 | 580,000 compounds, 1.1% hits | purified 12hLO, xylenol orange hydroperoxide absorbance | Potency, µM (top dose mostly 108 µM), most hits filed as inhibitors
Target sequence (P18054 whole entry, looked up): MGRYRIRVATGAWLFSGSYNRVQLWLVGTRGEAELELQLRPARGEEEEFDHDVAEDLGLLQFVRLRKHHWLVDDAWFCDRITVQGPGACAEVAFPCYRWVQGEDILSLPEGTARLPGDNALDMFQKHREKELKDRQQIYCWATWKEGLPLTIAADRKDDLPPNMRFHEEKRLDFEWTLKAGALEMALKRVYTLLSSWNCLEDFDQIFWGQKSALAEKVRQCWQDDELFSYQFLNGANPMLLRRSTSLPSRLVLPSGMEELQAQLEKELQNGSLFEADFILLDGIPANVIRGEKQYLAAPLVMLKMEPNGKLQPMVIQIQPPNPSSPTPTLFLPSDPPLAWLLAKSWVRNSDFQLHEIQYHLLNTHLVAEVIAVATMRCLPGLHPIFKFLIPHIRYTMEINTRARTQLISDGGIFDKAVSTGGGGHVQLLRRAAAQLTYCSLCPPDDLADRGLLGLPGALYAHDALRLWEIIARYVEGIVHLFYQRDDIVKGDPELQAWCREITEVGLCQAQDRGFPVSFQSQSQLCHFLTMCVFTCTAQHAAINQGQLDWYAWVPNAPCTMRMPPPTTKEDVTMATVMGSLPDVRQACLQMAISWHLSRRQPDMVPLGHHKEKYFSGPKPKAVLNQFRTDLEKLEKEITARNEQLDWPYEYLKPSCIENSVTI
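Hydroperoxide product was detected by ferrous iron/xylenol orange as the 573 to 405 nm absorbance ratio. Arachidonic acid at 40 uM (final) was turned over for 30 min at room temperature by 150 nM human 12hLO, pH 7.0 Hepes buffer, after 15 min compound preincubation.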
S-ASM inh – human S-ASM enzyme inhibition | Potency, µM (top dose mostly 57.5 µM), hits mostly inhibitors | placental ASM, HMU-PC fluorogenic substrate, 60 min | AID 504937 | 340,000 compounds, 0.006% hits
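Steps: dispense placental human ASM, pin compound, wait 10 min at room temperature, add HMU-PC0 substrate at 9 uM final, incubate 60 min at 37 °C, add stop solution raising pH to 10, read fluorescence.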
MmCpn inh – inhibitors of Methanococcus maripaludis chaperonin TRiC (MmCpn). purified Mm-Cpn ATPase, ADP Transcreener TR-FRET. AID 504842. Potency, µM (doses to about 76.9 µM), hits mostly inhibitors. 330,000 compounds, 0.031% hits; note: nearly all actives have a fitted effect of over 80% in size
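Purified archaeal chaperonin (25 nM final) was preincubated with compound for 10 min at 37°C, then ATP (10 uM final) was added for 30 min at 37°C in Tris pH 7.4/KCl/MgCl2/DTT buffer. ADP was quantified by HTRF Transcreener TR-FRET.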
CCT chaperon mod – modulators of cytosolic chaperonin (CCT/TRiC) activity. activity change, % (concentration not given with the values), hits read low. purified chaperonin ATPase assay, HTRF ADP detection, 30 min. 360,000 compounds, 0.3% hits; in the data active = activity change below about -30%
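First, chaperonin was dispensed at 40 nM or 20 nM final depending on batch activity. Next, compounds were pinned at 76 uM and ATP added at 10 uM. After 30 min at 37 °C, ADP detection reagents ran 30 min at ambient temperature.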
Of the large screens only hits and unclear results are named; the others gave an inactive call; ! = not active in a repeat. This is a sample that favours compounds with a hit; in the whole collection about 1.4% have one here. Unless noted, calls come from the whole dose curve; as a rule, active = well fitted curve in the direction sought with a large enough effect; inconclusive = small, poorly fitted or top-dose-only effect, or another doubt; inactive = no such curve, though single readings can be large; an effect the other way counts as inactive or inconclusive.

O=C(O)c1c(Cl)c(Cl)c(Cl)c(Cl)c1C(=O)N1CCCCCC1	none
CC(NC(=O)Cc1ccc(-c2ccccc2)cc1)c1ccccc1 (centres undefined)	ALOX12 inh inconclusive, CCT chaperon mod -43.0
Cc1c(-c2ccc(Cl)cc2)c(=O)oc2ccc(OS(=O)(=O)c3ccccc3)cc12	none (no result: PINK1 modulator, p53 reactivation, S-ASM inh, MmCpn inh, CCT chaperon mod)
CC(C)CCNc1nc(-c2ccc(O)c(C(N)=O)c2)cs1	ALOX12 inh 7.94µM (no result: PINK1 modulator, p53 reactivation, S-ASM inh, MmCpn inh, CCT chaperon mod)
NC(=S)N/N=C1\CC(c2ccc3c(c2)OCCCO3)Oc2ccc(F)cc21 (centres undefined)	ALOX12 inh 6.31µM
O=C(Cn1nc(-c2ccc(Cl)cc2)c2ccccc2c1=O)Nc1ccccc1	none (no result: PINK1 modulator, p53 reactivation, S-ASM inh, MmCpn inh, CCT chaperon mod)
Cc1cc(C(c2ccc(C)o2)c2ccc(C)o2)c(O)c([N+](=O)[O-])c1	ALOX12 inh 35µM
COc1ccc(C(=O)c2sc(Nc3ccc(NC(C)=O)cc3)nc2C)cc1	none
FC(F)(F)c1ccccc1N/N=C1/CCc2ccccc21	ALOX12 inh 10µM (no result: PINK1 modulator, p53 reactivation, S-ASM inh, MmCpn inh, CCT chaperon mod)
O=C(CC1CCCCC1)N1CCCC(c2noc(COc3ccccc3)n2)C1 (centres undefined)	none (no result: PINK1 modulator, p53 reactivation, S-ASM inh, MmCpn inh, CCT chaperon mod)
OC(COc1ccccc1)CN1CCC(Cc2ccccc2)CC1 (centres undefined)	ALOX12 inh 7.94µM
CC1CCC(NC(=O)COc2ccc(C(=O)c3ccccc3)cc2)CC1 (centres undefined)	CCT chaperon mod -45
Cc1nc2cc(NC(=O)CCS(=O)(=O)c3ccccc3)ccc2s1	p53 reactivation 32µM
CC(OC(=O)c1cc(-c2ccco2)nc2ccccc12)C(=O)NC(=O)NC1CCCCC1 (centres undefined)	ALOX12 inh 7.9µM (no result: PINK1 modulator, p53 reactivation, S-ASM inh, MmCpn inh, CCT chaperon mod)
COc1ccc(NC(=O)c2cn(-c3ccccc3)nc2-c2ccncc2)cc1	MmCpn inh inconclusive
CC(NC(=O)COC(=O)Cc1ccc(Cl)cc1)c1ccccc1 (centres undefined)	none
CCCCC1=CC2=CC(=O)C(C)(OC(=O)C3CCCC3)C(=O)C2=CO1 (centres undefined)	ALOX12 inh 15.8µM
Cc1ccc(SC2=C(N(C)C)C(=O)c3ccccc3C2=O)cc1	ALOX12 inh 10µM (no result: p53 reactivation, MmCpn inh)
O=C(COCc1nc2ccccc2c(=O)[nH]1)Nc1nc(-c2ccc3c(c2)CCC3)cs1	none (no result: PINK1 modulator, p53 reactivation, S-ASM inh, MmCpn inh, CCT chaperon mod)
FC(F)(F)c1ccc(N2CCN(c3ncnc4c3nnn4Cc3ccccc3)CC2)nc1	PINK1 modulator 11µM
COc1ccc(-c2c(C#Cc3ccc(N(C)C)cc3)c3ccccc3n2C)cc1	PINK1 modulator 18µM, p53 reactivation inconclusive, ALOX12 inh inconclusive
CNc1oc(/C=C/c2cccc(OC)c2)nc1C#N	ALOX12 inh inconclusive (no result: p53 reactivation)
Cc1ccc(NCc2n[nH]c(=S)n2-c2ccccc2)cc1	ALOX12 inh 28.2µM
Cc1ccccc1OCC(=O)NCc1ccc(CS(N)(=O)=O)cc1	none (no result: PINK1 modulator, p53 reactivation, S-ASM inh, MmCpn inh, CCT chaperon mod)
CCC(C)Sc1cc(-c2nc3ccc(Cl)cn3c2NC2CCCCC2)ccc1OC (centres undefined)	PINK1 modulator inconclusive, ALOX12 inh 40µM!
COc1ccc(OC)c(C2CC(=O)N3CN(c4cccc(Cl)c4C)CSC3=C2C#N)c1 (centres undefined)	ALOX12 inh 11.2µM
COc1cccc(C2CC(=O)N3CN(c4cccc(Cl)c4C)CSC3=C2C#N)c1OC (centres undefined)	ALOX12 inh 7.94µM
CC1(OC(=O)CCc2ccccc2)C(=O)C=C2C=C(c3ccsc3)OC=C2C1=O (centres undefined)	none (no result: PINK1 modulator, ALOX12 inh, S-ASM inh, CCT chaperon mod)
COc1ccc(CNC(=O)C[C@@H]2c3nc(NC(=O)c4c(F)cccc4F)sc3C[C@@H]3[C@](C)(CO)[C@H](O)CC[C@]32C)cc1	none (no result: PINK1 modulator, p53 reactivation, S-ASM inh, MmCpn inh, CCT chaperon mod)
CNC(=O)c1nn(CN2CCN(C(c3ccccc3)c3ccccc3)CC2)c(=O)c2ccccc12	none (no result: PINK1 modulator, p53 reactivation, S-ASM inh, MmCpn inh, CCT chaperon mod)
Brc1ccc(-c2cc3ccccn3c2)cc1	ALOX12 inh 14µM (no result: PINK1 modulator, p53 reactivation, S-ASM inh, MmCpn inh, CCT chaperon mod)
CCCc1c(C)nc2c(C)cccc2c1SCC(=O)O	none (no result: PINK1 modulator, p53 reactivation, S-ASM inh, MmCpn inh, CCT chaperon mod)
Cc1ccc(-n2c(C)nc3ncnc(-c4ccccc4)c32)cc1	none
O=C(Nc1ccc2c(c1)OCO2)c1ccccn1	p53 reactivation inconclusive, ALOX12 inh 5.6µM
c1ccc2c(c1)CC/C2=N/Nc1nc2ccccc2[nH]1	ALOX12 inh inconclusive
Cc1c(C(=O)NNC(=O)c2csc(N3CCOCC3)n2)oc2ccccc12	MmCpn inh inconclusive
Cc1ccc(-n2nnnc2C2(NC3CCCCC3)CCCC2)cc1	none (no result: PINK1 modulator, p53 reactivation, S-ASM inh, MmCpn inh, CCT chaperon mod)
COc1ccc(-n2c3c(cc(C(=O)Nc4ccc(C)cc4)c2=O)C(=O)CCC3)cc1	ALOX12 inh inconclusive (no result: p53 reactivation, MmCpn inh)
